The structures appear in SMILES notation. About 83,000 compounds went through this panel and 20% of them were active in at least one assay; those are over-represented in the sample as a whole.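 Percent growth is the endpoint: 0 to 100 indicates growth inhibition (40 means 60% inhibition), 0 means no net growth, and negative values indicate cell death.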 Calls of active or inactive are those of the source. How the source made its calls: active means growth percent below 10; inactive means the rest.

The source of these data is PubChem BioAssay (NCI).

One assay concerns UACC-257 melanoma. As to the kind of experiment: NCI-60 one-dose screen, 48 h (100 = growth as untreated, 0 = no growth, -100 = all killed). The settings on record: 10 µM unless noted.
`CCCCCCNc1cc(C)nc2ccc(OC)cc12`: the growth is 69.4% (inactive).

On to `Cc1ccc(C)c2c1C(=O)OC2=O`, for which the growth is 102% (inactive).

Regarding `CCN(CC)CCCNC(=O)c1ccc(N)cc1O`, the growth was 99.3% (inactive).

For `O=[N+]([O-])c1ccc(-c2cc3c(Nc4ccc(OCc5cccc(Cl)c5)c(Cl)c4)ncnc3s2)cc1`, the growth was 58.6% (inactive).

`COC(=O)Nc1nc2ccc(C(=O)C3CC3)cc2[nH]1`: the growth is 27.5% (inactive).

Consider `CCOC(=O)C(O)C(O)(c1ccccc1)c1ccccc1` (stereo unspecified), for which the growth was 106% (inactive).

Take `N#Cc1cnn2c(-c3ccc(Cl)cc3)nc(NC3CC3)nc12`: the growth is 111% (inactive).

As to `O=C(C[C@@]1(O)C(=O)Nc2c(Cl)ccc(Cl)c21)c1ccc(C2CC2)cc1`, the growth was 73% (inactive).

As to `CN(CCC(=O)/C(=C\c1ccccc1)c1ccc(Cl)cc1)Cc1ccccc1`, the growth is 53.5% (inactive).

Consider `CC1=NN(c2cccc(Cl)c2)C(=O)/C1=C\c1cn(CC(O)CN2CCCCC2)c2ccccc12` (stereo unspecified), for which the growth is -82.1% (active).

Turning to `O=C(NCOC(O)C(Cl)(Cl)Cl)NCOC(O)C(Cl)(Cl)Cl` (stereo unspecified), the growth was 94.9% (inactive).

Regarding `Cc1nn(-c2ccccc2)c2c1C(c1ccc([N+](=O)[O-])cc1)C(C#N)=C(N)O2` (stereo unspecified), the growth was 88.1% (inactive).

Take `O=[N+]([O-])c1ccccc1C(O)Cc1ccc2ccccc2n1` (stereo unspecified): the growth is 93.3% (inactive).

`N#Cc1cnn2c(-c3ccc(Cl)cc3)nc(NCCc3ccccc3)nc12`: the growth was 99.9% (inactive).

For the compound `CCOC(=O)C(=CNc1ccccc1[N+](=O)[O-])C(=O)OCC`, the growth was 94.2% (inactive).

With `Cc1ccc(NSc2ccccc2[N+](=O)[O-])cc1`, the growth was 58.1% (inactive).

As to `CN(C)CCC(O)(Cc1ccccc1)c1ccccc1` (stereo unspecified), the growth was 111% (inactive).

`CCOc1cc(N)ccc1C(=O)NCCCN(CC)CC`: the growth is 102% (inactive).

Take `COc1ccc(-c2nnc(SCC(=O)NC3=NN=C(c4ccccc4)CS3)o2)cc1`: the growth was 67.1% (inactive).

`C#C[C@]1(O)CC[C@H]2[C@@H]3CC=C4c5sc(N=C(N)N)nc5CC[C@]4(C)[C@H]3CC[C@@]21C`: the growth is -44.8% (active).

For the compound `CCCCCCCCN(CCCCCCCC)C(=N)c1ccnc2ccccc12`, the growth is -68.9% (active).

Turning to `COc1cc(-c2ccc(N=Nc3c(O)c(C(=O)Nc4ccccc4OC)cc4ccccc34)c(OC)c2)ccc1N=Nc1c(O)c(C(=O)Nc2ccccc2OC)cc2ccccc12`, the growth is 109% (inactive).

For `O=C1c2ccccc2C2(c3ccc(O)cc3)c3ccccc3Oc3cccc1c32` (stereo unspecified), the growth was 48% (inactive).

Regarding `Cc1c(Cl)cccc1NS(=O)(=O)c1ccccc1`, the growth is 95.1% (inactive).

In the case of `CN(C)c1cnccn1`, the growth was 95.3% (inactive).

As to `Fc1ccc(Nc2nc3nonc3nc2Nc2ccc(F)cc2)cc1`, the growth was -13.5% (active).

Consider `Cc1nc2ccccc2c(/C=C/c2ccc(Cl)cc2)c1C(=O)/C=C/c1ccc(Cl)cc1`, for which the growth is -17.2% (active).

Regarding `Fc1ccc(Nc2nc(Nc3ccc(-c4nc5ccccc5[nH]4)cc3)c3cn[nH]c3n2)cc1`, the growth was 101% (inactive).

With `Nc1ccc(-c2cc3c(Nc4ccc(OCc5cccc(F)c5)c(Cl)c4)ncnc3s2)cc1`, the growth is 18.3% (inactive).

For the compound `O=[N+]([O-])c1ccc(-c2cc3c(Nc4ccc(Cl)c(C(F)(F)F)c4)ncnc3s2)cc1`, the growth is -18.6% (active).

Regarding `O=[N+]([O-])c1ccc(-c2cc3c(Nc4ccc(Sc5nc6ccccc6s5)c(Cl)c4)ncnc3s2)cc1`, the growth is 66.6% (inactive).

`CCOC(=O)N1CCc2c(sc3c2C(=O)N[C@H](c2ccc(OC)cc2)N3)C1`: the growth is 86.6% (inactive).

With `Cc1cn(C2CCCCC2)c(=O)[nH]c1=O`, the growth is 102% (inactive).

As for `Cc1csc(NC(=O)c2sc3nc(-c4cccs4)ccc3c2N)n1`, the growth is 109% (inactive).

With `Clc1ccc(-c2nc(NCCc3ccccc3)nc3c(NCCc4ccccc4)cnn23)cc1`, the growth is 71.5% (inactive).

Regarding `Cc1nc(C)c(-c2nn3c(-c4cccc(F)c4)nnc3s2)s1`, the growth is 92.4% (inactive).

Turning to `COc1ccc(-c2nnc(-c3ccc4c(c3)nc(-c3ccccc3)n4C3CCCCC3)o2)cc1`, the growth was 67.4% (inactive).

Take `Cc1cc2c(F)c(Oc3ncnc(Nc4ccc(N5C[C@@H](C)N[C@@H](C)C5)cc4)c3C#N)cc(F)c2[nH]1`: the growth is 65.9% (inactive).

With `CCN(CC)CCCNC(=O)c1ccc(N)cc1`, the growth is 92.9% (inactive).

Another assay concerns M14 melanoma. The description is as above. The note with it: 10 µM unless noted.
As to `CCCCCCNc1cc(C)nc2ccc(OC)cc12`, the growth was 59.1% (inactive).

With `Cc1ccc(C)c2c1C(=O)OC2=O`, the growth is 102% (inactive).

With `CCN(CC)CCCNC(=O)c1ccc(N)cc1O`, the growth is 94.5% (inactive).

In the case of `O=[N+]([O-])c1ccc(-c2cc3c(Nc4ccc(OCc5cccc(Cl)c5)c(Cl)c4)ncnc3s2)cc1`, the growth is 35.9% (inactive).

Regarding `COC(=O)Nc1nc2ccc(C(=O)C3CC3)cc2[nH]1`, the growth was 7.18% (active).

`CCOC(=O)C(O)C(O)(c1ccccc1)c1ccccc1` (stereo unspecified): the growth is 101% (inactive).

For the compound `N#Cc1cnn2c(-c3ccc(Cl)cc3)nc(NC3CC3)nc12`, the growth was 108% (inactive).

Consider `O=C(NCOC(O)C(Cl)(Cl)Cl)NCOC(O)C(Cl)(Cl)Cl` (stereo unspecified), for which the growth was 100% (inactive).

Take `Cc1nn(-c2ccccc2)c2c1C(c1ccc([N+](=O)[O-])cc1)C(C#N)=C(N)O2` (stereo unspecified): the growth is 106% (inactive).

Regarding `O=[N+]([O-])c1ccccc1C(O)Cc1ccc2ccccc2n1` (stereo unspecified), the growth is 90% (inactive).

As to `N#Cc1cnn2c(-c3ccc(Cl)cc3)nc(NCCc3ccccc3)nc12`, the growth is 95% (inactive).

For the compound `CCOC(=O)C(=CNc1ccccc1[N+](=O)[O-])C(=O)OCC`, the growth is 118% (inactive).

As for `Cc1ccc(NSc2ccccc2[N+](=O)[O-])cc1`, the growth is 7.95% (active).

For `CCOc1cc(N)ccc1C(=O)NCCCN(CC)CC`, the growth was 96.1% (inactive).

Regarding `COc1ccc(-c2nnc(SCC(=O)NC3=NN=C(c4ccccc4)CS3)o2)cc1`, the growth was 95.5% (inactive).

`CCCCCCCCN(CCCCCCCC)C(=N)c1ccnc2ccccc12`: the growth was -84.6% (active).

Regarding `O=C1c2ccccc2C2(c3ccc(O)cc3)c3ccccc3Oc3cccc1c32` (stereo unspecified), the growth was 0.454% (active).

As for `Cc1c(Cl)cccc1NS(=O)(=O)c1ccccc1`, the growth was 105% (inactive).

Consider `CN(C)c1cnccn1`, for which the growth is 97.5% (inactive).

As for `Nc1ccc(-c2cc3c(Nc4ccc(OCc5cccc(F)c5)c(Cl)c4)ncnc3s2)cc1`, the growth is 51.9% (inactive).

As for `O=[N+]([O-])c1ccc(-c2cc3c(Nc4ccc(Cl)c(C(F)(F)F)c4)ncnc3s2)cc1`, the growth was 19.4% (inactive).

With `O=[N+]([O-])c1ccc(-c2cc3c(Nc4ccc(Sc5nc6ccccc6s5)c(Cl)c4)ncnc3s2)cc1`, the growth was 35.2% (inactive).

In the case of `CCOC(=O)N1CCc2c(sc3c2C(=O)N[C@H](c2ccc(OC)cc2)N3)C1`, the growth was 94.7% (inactive).

Take `Cc1cn(C2CCCCC2)c(=O)[nH]c1=O`: the growth was 106% (inactive).

With `Clc1ccc(-c2nc(NCCc3ccccc3)nc3c(NCCc4ccccc4)cnn23)cc1`, the growth was 70% (inactive).

For the compound `COc1ccc(-c2nnc(-c3ccc4c(c3)nc(-c3ccccc3)n4C3CCCCC3)o2)cc1`, the growth was 38.9% (inactive).

With `CCN(CC)CCCNC(=O)c1ccc(N)cc1`, the growth was 98.7% (inactive).
